Experimental data from PubChem BioAssay.
A number with no mark means an inactive call. Calls of active or inactive are those of the source.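 How the source made its calls, unless noted: active means compounds that lower viability of the colon cancer cells in the luminescence readout, with no numeric limit stated; inactive means the rest.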

Assay: HCT116 colon cancer cell growth inhibition, primary screen, CellTiter-Glo luminescence, NPC library (AID 1117342;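 active means compounds that lower survival of HCT116 colon cancer cells in the luminescence readout, no numeric limit stated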)
Conditions: at 20 µM (top of the series)

SMILES | inhibition of viability
O=c1c(-c2ccccc2)c1-c1ccccc1 | 64.4% (active)
COc1ccc(C(=O)NCc2ccc(OCCN(C)C)cc2)cc1OC | 7%
CC(C(=O)O)c1ccc(CC2CCCC2=O)cc1 (stereo unspecified) | 10.8%
CN1CCN(c2c(F)cc3c(=O)c(C(=O)O)cn4c3c2SCC4)CC1 | 7.2%
CN1CCN(C2=Nc3cc(F)ccc3Cc3ccccc32)CC1 | 37.7%
Nc1c2c(nc3c1CCC3)CCCC2 | 1%
CC(=O)NS(=O)(=O)c1ccc(N)cc1 | 1.2%
C[C@H](NC(CCc1ccccc1)C(=O)O)C(=O)N1CCC[C@H]1C(=O)O (stereo partly specified) | 2.7%
O=C1c2cccc3c2[C@H](CCC3)CN1[C@@H]1CN2CCC1CC2 | 42%
CCOC(=O)C1=C(C)NC(C)=C(C(=O)OCC)C1c1ccccc1/C=C/C(=O)OC(C)(C)C | 124% (active)
CCN1CCN(c2cc3c(cc2F)c(=O)c(C(=O)O)cn3C2CC2)CC1 | 36.2%
CC1(C)S[C@@H]2[C@H](N=CN3CCCCCC3)C(=O)N2[C@H]1C(=O)O | 15.1%
CC(=O)OCC(=O)NCCCOc1cccc(CN2CCCCC2)c1 | -15.6%
Clc1ccc2c(c1)CCc1cccnc1C2=C1CCNCC1 | 55.5% (active)
CCc1c(C)[nH]c2c1C(=O)C(CN1CCOCC1)CC2 (stereo unspecified) | -24.1%
COc1cc(C)nc(-n2nc(C)cc2OC)n1 | -10.1%
COc1cc(C(=O)NC2CCCNC2)cc(OC)c1OC (stereo unspecified) | 0.8%
CC(C)(C(=O)c1cccnc1)c1cccnc1 | 0.97%
CC(Oc1c(Cl)cccc1Cl)C1=NCCN1 (stereo unspecified) | 31.3%

SMILES | inhibition of viability
CN(C)CC[C@@H](c1ccc(Br)cc1)c1ccccn1 | 27.2%
OCc1cccnc1 | -9.5%
CC(C)(C)C(O)/C=C/c1ccc2c(c1)OCO2 (stereo unspecified) | 11.7%
COC(=O)C1=C(C)NC(C)=C(C(=O)O[C@@H]2CCCN(Cc3ccccc3)C2)[C@@H]1c1cccc([N+](=O)[O-])c1 | 109% (active)
COc1cc(C)c(Cc2cnc(N)nc2N)cc1OC | 6.8%
CCN1CC(CCN2CCOCC2)C(c2ccccc2)(c2ccccc2)C1=O (stereo unspecified) | 17%
COC(=O)C1=C(C)NC(C)=C(C(=O)OCC(C)C)C1c1ccccc1[N+](=O)[O-] (stereo unspecified) | 97.8% (active)
COc1cc2c(cc1OC)C(=O)C(CC1CCN(Cc3ccccc3)CC1)C2 (stereo unspecified) | 49.6%
COc1ccc(CN2CCN(C(c3ccc(F)cc3)c3ccc(F)cc3)CC2)c(OC)c1OC | 110% (active)
Cc1cccc(C)c1NC(=O)C(C)N (stereo unspecified) | -4.1%
NCC1CCC(C(=O)Oc2ccc(CCC(=O)O)cc2)CC1 (stereo unspecified) | -7.95%
CCCN1CCCC[C@H]1C(=O)Nc1c(C)cccc1C | 3.1%
CC(C)(O)c1ccccc1CC[C@@H](SCC1(CC(=O)O)CC1)c1cccc(/C=C/c2ccc3ccc(Cl)cc3n2)c1 | 114% (active)
CC(=O)Nc1ccc(CC(=O)O)cc1 | -11%
CCN(CC)CCNC(=O)c1cc(Cl)c(N)cc1OC | -2.1%
NC1CCN(c2nc3c(cc2F)c(=O)c(C(=O)O)cn3-c2ccc(F)cc2F)C1 (stereo unspecified) | -9.3%
C[C@H]1COc2c(C3(N)CC3)c(F)cc3c(=O)c(C(=O)O)cn1c23 | -19.1%
CN(C)CC[C@@H](c1ccc(Cl)cc1)c1ccccn1 | 28.8%
COCc1c(C(C)C)nc(C(C)C)c(/C=C/[C@@H](O)C[C@@H](O)CC(=O)O)c1-c1ccc(F)cc1 | 112% (active)

Assay: CellTiter-Glo luminescent readout of SW480 viability loss, NPC library primary (AID 1117343)
Conditions: CellTiter-Glo luminescence; at 20 µM (top of the series)

SMILES | viability decrease (inhibition)
O=c1c(-c2ccccc2)c1-c1ccccc1 | 106% (active)
COc1ccc(C(=O)NCc2ccc(OCCN(C)C)cc2)cc1OC | -4.6%
CC(C(=O)O)c1ccc(CC2CCCC2=O)cc1 (stereo unspecified) | 37.6%
CN1CCN(c2c(F)cc3c(=O)c(C(=O)O)cn4c3c2SCC4)CC1 | -18.1%
CN1CCN(C2=Nc3cc(F)ccc3Cc3ccccc32)CC1 | 26.9%
Nc1c2c(nc3c1CCC3)CCCC2 | 4.4%
CC(=O)NS(=O)(=O)c1ccc(N)cc1 | -3.2%
C[C@H](NC(CCc1ccccc1)C(=O)O)C(=O)N1CCC[C@H]1C(=O)O (stereo partly specified) | -8.4%
O=C1c2cccc3c2[C@H](CCC3)CN1[C@@H]1CN2CCC1CC2 | 31%
CCOC(=O)C1=C(C)NC(C)=C(C(=O)OCC)C1c1ccccc1/C=C/C(=O)OC(C)(C)C | 158% (active)
CCN1CCN(c2cc3c(cc2F)c(=O)c(C(=O)O)cn3C2CC2)CC1 | 11.7%
CC1(C)S[C@@H]2[C@H](N=CN3CCCCCC3)C(=O)N2[C@H]1C(=O)O | -20.4%
CC(=O)OCC(=O)NCCCOc1cccc(CN2CCCCC2)c1 | 22.9%
Clc1ccc2c(c1)CCc1cccnc1C2=C1CCNCC1 | 97.8% (active)
CCc1c(C)[nH]c2c1C(=O)C(CN1CCOCC1)CC2 (stereo unspecified) | -3.8%
COc1cc(C)nc(-n2nc(C)cc2OC)n1 | 1.8%
COc1cc(C(=O)NC2CCCNC2)cc(OC)c1OC (stereo unspecified) | 37.5%
CC(C)(C(=O)c1cccnc1)c1cccnc1 | 1.2%
CC(Oc1c(Cl)cccc1Cl)C1=NCCN1 (stereo unspecified) | 12.5%

SMILES | viability decrease (inhibition)
CN(C)CC[C@@H](c1ccc(Br)cc1)c1ccccn1 | 30.9%
OCc1cccnc1 | -6.5%
CC(C)(C)C(O)/C=C/c1ccc2c(c1)OCO2 (stereo unspecified) | -0.9%
COC(=O)C1=C(C)NC(C)=C(C(=O)O[C@@H]2CCCN(Cc3ccccc3)C2)[C@@H]1c1cccc([N+](=O)[O-])c1 | 131% (active)
COc1cc(C)c(Cc2cnc(N)nc2N)cc1OC | 11.5%
CCN1CC(CCN2CCOCC2)C(c2ccccc2)(c2ccccc2)C1=O (stereo unspecified) | 13.5%
COC(=O)C1=C(C)NC(C)=C(C(=O)OCC(C)C)C1c1ccccc1[N+](=O)[O-] (stereo unspecified) | 122% (active)
COc1cc2c(cc1OC)C(=O)C(CC1CCN(Cc3ccccc3)CC1)C2 (stereo unspecified) | 69.8% (active)
COc1ccc(CN2CCN(C(c3ccc(F)cc3)c3ccc(F)cc3)CC2)c(OC)c1OC | 133% (active)
Cc1cccc(C)c1NC(=O)C(C)N (stereo unspecified) | 0.1%
NCC1CCC(C(=O)Oc2ccc(CCC(=O)O)cc2)CC1 (stereo unspecified) | 17.7%
CCCN1CCCC[C@H]1C(=O)Nc1c(C)cccc1C | -17%
CC(C)(O)c1ccccc1CC[C@@H](SCC1(CC(=O)O)CC1)c1cccc(/C=C/c2ccc3ccc(Cl)cc3n2)c1 | 133% (active)
CC(=O)Nc1ccc(CC(=O)O)cc1 | 16.5%
CCN(CC)CCNC(=O)c1cc(Cl)c(N)cc1OC | -17.7%
NC1CCN(c2nc3c(cc2F)c(=O)c(C(=O)O)cn3-c2ccc(F)cc2F)C1 (stereo unspecified) | -19.3%
C[C@H]1COc2c(C3(N)CC3)c(F)cc3c(=O)c(C(=O)O)cn1c23 | 43.9%
CN(C)CC[C@@H](c1ccc(Cl)cc1)c1ccccn1 | 35.9%
COCc1c(C(C)C)nc(C(C)C)c(/C=C/[C@@H](O)C[C@@H](O)CC(=O)O)c1-c1ccc(F)cc1 | 151% (active)
